# Measured values reported in PubChem BioAssay (EPA / NIEHS).
# Results filed as inconclusive are left out. Calls of active or inactive are those of the source. The calls were made as follows, unless noted: active = hit-call score of the fitted dose curve at least 0.9, where 1 is the maximum; inactive = score below 0.9.
# Tests used:
# [1] = biological target: Nuclear receptor subfamily 4 group A member 2 (Homo sapiens) (UniProt P43354); assay: ATG_NURR1_TRANS: Attagene TRANS-FACTORIAL HepG2 Assay for human Nuclear Receptor Related Protein 1 (NURR1) (AID 2282985; active = hit-call score of the fitted dose curve at least 0.9, where 1 is the maximum); details: HepG2 Attagene TRANS reporter, mRNA readout
# Outline: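 Chimeric NR-Gal4 fusion activity measured in HepG2 after 24 h treatment. Reporter transcripts detected by RT-PCR and capillary electrophoresis fluorescence; positive-direction curve fitting against DMSO.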
# [2] = biological target: Transcriptional activator Myb (Homo sapiens) (UniProt P10242); assay: ATG_Myb_CIS: Attagene CIS-FACTORIAL HepG2 Assay for human Myeloblastosis (Myb) Proto-Oncogene Transcription Factor (AID 2282986); details: HepG2 Attagene CIS-FACTORIAL Myb reporter transcription; actives raise or lower the signal
# Outline: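 Multiplexed cis-reporter system in HepG2: transient transfection, 24 h treatment, mRNA readout by RT-PCR and capillary electrophoresis. Both increases and decreases are scored versus DMSO negative control.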
# [3] = biological target: Nuclear respiratory factor 1 (Homo sapiens) (UniProt Q16656); assay: ATG_NRF1_CIS: Attagene CIS-FACTORIAL HepG2 Assay for human Nuclear Respiratory Factor 1 (NRF1) Orphan Gene (AID 2282987); details: HepG2 NRF1 cis-element reporter, Attagene multiplex; actives raise or lower the signal
# Outline: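 Endogenous factor activity was captured via cis-element-driven reporter transcripts in HepG2 cells. Following 24 h chemical treatment, transcripts were quantified by RT-PCR and capillary electrophoresis.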
# [4] = ATG_NFI_CIS: Attagene CIS-FACTORIAL HepG2 Assay for human Nuclear Factor I (NFI) (AID 2282989); details: HepG2 cis-regulatory reporter, NFI response element transcription; actives raise or lower the signal
# Outline: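 HepG2 cells transiently transfected with cis-element-driven multiplexed reporter transcription units, dosed for 24 h. Reporter mRNA quantified by RT-PCR, fluorescent labelling, HpaI digestion and capillary electrophoresis; bidirectional fit versus DMSO baseline.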
# [5] = biological target: Myc proto-oncogene protein (Homo sapiens) (UniProt P01106); assay: ATG_Myc_CIS: Attagene CIS-FACTORIAL HepG2 Assay for human Myelocytomatosis (Myc) Proto-Oncogene Transcription Factor (AID 2282990); details: HepG2, Attagene cis-reporter transcription factor activity; actives raise or lower the signal
# Outline: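 DMSO-normalised, bidirectionally fitted reporter mRNA signal. HepG2 cells transfected with cis reporter constructs, treated 24 h; transcripts detected by RT-PCR, 6-FAM primer extension and CE.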
# [6] = ATG_Oct_MLP_CIS: Attagene CIS-FACTORIAL HepG2 Assay for human Octamer-Binding Transcription Factor (Oct) (AID 2282993); details: HepG2 Attagene cis-factorial Oct reporter, mRNA; actives raise or lower the signal
# Outline: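 HepG2 cells transiently transfected with cis-promoter-driven multiplexed reporter transcription units, dosed for 24 h. Reporter mRNA quantified by RT-PCR, fluorescent labelling, HpaI digestion and capillary electrophoresis; bidirectional fits versus DMSO baseline.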
# [7] = BSK_3C_TissueFactor: BioMAP Diversity Plus: 3C Assay for Tissue Factor Biomarker Activity (AID 2282997); details: BioMAP 3C HUVEC, tissue factor biomarker readout; actives raise or lower the signal
# Outline: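 Tissue Factor measured by ELISA, 24 h after treatment of primary HUVEC in the BioMAP 3C setting.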
# [8] = BSK_3C_uPAR: BioMAP Diversity Plus: 3C Assay for Urokinase-type plasminogen activator receptor (uPAR) Biomarker Activity (AID 2282998); details: BioMAP 3C HUVEC, uPAR biomarker ELISA; actives raise or lower the signal
# Outline: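 Human umbilical vein endothelial primary cells were exposed to test chemical for 24 h. Cell-surface uPAR was then quantified by ELISA, and responses were fitted bidirectionally against DMSO as negative control and baseline.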
# [9] = BSK_4H_Eotaxin3: BioMAP Diversity Plus: 4H Assay for Eotaxin 3 Biomarker Activity (AID 2283000); details: primary human endothelial cells (HUVEC); actives raise or lower the signal;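 as to outcome: CCL26 protein level quantified by ELISA in parallel with SRB cytotoxicity check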
# Outline: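 Eotaxin-3 (CCL26) levels were measured by ELISA in HUVEC primary cultures 24 h post-dosing. Gain or loss of signal was fitted in both directions, with DMSO serving as baseline and negative control.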
# [10] = biological target: human Peroxisome Proliferator-activated Receptor alpha (PPARa), PPARA (gene 5465) (UniProt Q07869); assay: ATG_PPARa_TRANS: Attagene TRANS-FACTORIAL HepG2 Assay for human Peroxisome Proliferator-activated Receptor alpha (PPARa) (AID 2283001; active = hit-call score of the fitted dose curve at least 0.9, where 1 is the maximum;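 as to AC50: potency for gain of reporter signal over DMSO so agonist or activator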)
# Outline: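 Cells (HepG2) are transfected with multiple reporter transcription units, exposed to chemical for 24 h, then total RNA is reverse-transcribed and amplified. Labelled products are quantified by capillary electrophoresis; induction is referenced to DMSO.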
# [11] = biological target: human Peroxisome Proliferator-activated Receptor delta (PPARd), PPARD (gene 5467) (UniProt Q03181); assay: ATG_PPARd_TRANS: Attagene TRANS-FACTORIAL HepG2 Assay for human Peroxisome Proliferator-activated Receptor delta (PPARd) (AID 2283002; active = hit-call score of the fitted dose curve at least 0.9, where 1 is the maximum)
# Outline: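 Measured quantity: GAL4-UAS reporter transcript induction in HepG2 after 24 h chemical dosing, with NR-Gal4 chimeras supplied by transient transfection. Detection by RT-PCR and capillary electrophoresis; upward fit against DMSO.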
# [12] = read-out: Intercellular Adhesion Molecule 1 (ICAM1), ICAM1 (gene 3383); assay: BSK_3C_ICAM1: BioMAP Diversity Plus: 3C Assay for Intercellular Adhesion Molecule 1 (ICAM1) Biomarker Activity (AID 2283003); details: primary human endothelial cells (HUVEC); actives raise or lower the signal
# Outline: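 Chemicals are dosed onto primary human umbilical vein endothelium (3C system). After 24 h, ICAM-1 is measured by ELISA, and responses are fitted bidirectionally relative to DMSO.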
# [13] = ATG_NF_kB_CIS: Attagene CIS-FACTORIAL HepG2 Assay for human Nuclear Factor Kappa B (NF-kB) (AID 2282991); details: HepG2 Attagene cis-factorial NF-kB reporter mRNA; actives raise or lower the signal
# Outline: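 After 24 h compound incubation, transfected HepG2 cells yield total RNA; reporter cDNA is PCR-amplified, end-labelled with 6-FAM, HpaI-digested and analysed on a genetic analyser. Endogenous factor activity, DMSO-referenced bidirectional fit.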
# [14] = ATG_NRF2_ARE_CIS: Attagene CIS-FACTORIAL HepG2 Assay for human Nuclear Factor Erythroid 2 Related Factor 2 (NFR2) response to Antioxidant Response Elements (ARE) (AID 2282992); details: HepG2 Attagene ARE/NRF2 reporter, transcription factor activity; actives raise or lower the signal;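 as to AC50: reporter mRNA level measured by RT-PCR and capillary electrophoresis fluorescence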
# Outline: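 Fluorescence intensity of reporter-specific cDNA fragments, separated by capillary electrophoresis, reflects mRNA induction in transfected HepG2 cells at 24 h. Activity is fitted bidirectionally, DMSO serving as baseline.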
# [15] = biological target: Cellular tumor antigen p53 (Homo sapiens) (UniProt P04637); assay: ATG_p53_CIS: Attagene CIS-FACTORIAL HepG2 Assay for human p53 Transcription Factor (AID 2282994); details: HepG2 p53 cis-element reporter, Attagene mRNA; actives raise or lower the signal
# Outline: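 Transiently transfected HepG2 (multiple cis reporter transcription units); exposure 24 h; reporter RNA via RT-PCR, 6-FAM extension, 2 h HpaI digest at 37 C, CE detection; DMSO baseline.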
# [16] = ATG_M_32_TRANS: Attagene TRANS-FACTORIAL HepG2 Assay for M32 Transcription Factor (Internal Marker) (AID 2282984; active = hit-call score of the fitted dose curve at least 0.9, where 1 is the maximum;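 also: transcript level of a background control reporter unit measured by RT-PCR and capillary electrophoresis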); details: HepG2 Attagene TRANS M32 internal marker reporter
# Outline: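 After 24 h dosing of transfected HepG2 cells, total RNA was reverse-transcribed, reporter sequences PCR-amplified, 6-FAM labelled by primer extension and HpaI-digested before capillary electrophoresis. Signal increase over DMSO was fitted.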
# [17] = BSK_3C_VCAM1: BioMAP Diversity Plus: 3C Assay for Vascular cell adhesion molecule 1 (VCAM1) Biomarker Activity (AID 2282999); details: BioMAP 3C HUVEC, VCAM1 ELISA, cytokine-stimulated; actives raise or lower the signal
# Outline: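 Vascular primary endothelium (human umbilical vein) was exposed to chemicals and assayed 24 h later. VCAM-1 levels came from ELISA, with DMSO serving as baseline for bidirectional fitting.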
# [18] = biological target: human Retinoic Acid Receptor beta (RARb), RARB (gene 5915) (UniProt P10826); assay: ATG_RARb_TRANS: Attagene TRANS-FACTORIAL HepG2 Assay for human Retinoic Acid Receptor beta (AID 2283004; active = hit-call score of the fitted dose curve at least 0.9, where 1 is the maximum)
# Outline: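 HepG2 cells were transiently transfected with GAL4-UAS reporter units that report activity of exogenous chimeric NR-Gal4 proteins, then exposed to compound for 24 h. Reporter mRNA was quantified by RT-PCR with capillary electrophoresis fluorescence, as gain of signal over DMSO.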
# Cellular tumor antigen p53 (Homo sapiens), sequence (P04637 whole entry, looked up): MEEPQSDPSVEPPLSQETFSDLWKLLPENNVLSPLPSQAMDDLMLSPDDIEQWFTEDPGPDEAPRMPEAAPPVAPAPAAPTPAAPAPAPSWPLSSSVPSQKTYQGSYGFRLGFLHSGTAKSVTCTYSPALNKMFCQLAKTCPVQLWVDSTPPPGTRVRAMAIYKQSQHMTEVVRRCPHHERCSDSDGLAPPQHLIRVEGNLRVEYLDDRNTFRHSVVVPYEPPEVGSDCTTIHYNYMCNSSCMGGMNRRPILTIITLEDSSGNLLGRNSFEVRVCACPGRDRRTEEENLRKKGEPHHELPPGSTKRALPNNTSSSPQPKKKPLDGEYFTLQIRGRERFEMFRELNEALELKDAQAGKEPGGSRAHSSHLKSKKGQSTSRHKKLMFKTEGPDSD
# Myc proto-oncogene protein (Homo sapiens), sequence (P01106 whole entry, looked up): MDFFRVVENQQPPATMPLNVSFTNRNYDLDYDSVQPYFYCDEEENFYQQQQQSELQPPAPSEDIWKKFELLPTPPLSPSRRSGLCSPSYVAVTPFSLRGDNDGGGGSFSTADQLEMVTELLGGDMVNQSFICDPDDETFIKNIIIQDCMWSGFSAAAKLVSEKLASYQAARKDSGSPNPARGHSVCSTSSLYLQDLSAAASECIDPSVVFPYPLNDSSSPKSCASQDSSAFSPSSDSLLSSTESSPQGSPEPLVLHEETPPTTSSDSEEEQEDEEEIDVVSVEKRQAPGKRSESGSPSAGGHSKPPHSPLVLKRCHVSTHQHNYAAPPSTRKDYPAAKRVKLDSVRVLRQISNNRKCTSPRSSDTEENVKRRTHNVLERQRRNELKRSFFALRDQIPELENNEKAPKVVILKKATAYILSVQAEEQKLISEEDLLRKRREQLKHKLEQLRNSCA
# Nuclear receptor subfamily 4 group A member 2 (Homo sapiens), sequence (P43354 whole entry, looked up, the tested form may be a part): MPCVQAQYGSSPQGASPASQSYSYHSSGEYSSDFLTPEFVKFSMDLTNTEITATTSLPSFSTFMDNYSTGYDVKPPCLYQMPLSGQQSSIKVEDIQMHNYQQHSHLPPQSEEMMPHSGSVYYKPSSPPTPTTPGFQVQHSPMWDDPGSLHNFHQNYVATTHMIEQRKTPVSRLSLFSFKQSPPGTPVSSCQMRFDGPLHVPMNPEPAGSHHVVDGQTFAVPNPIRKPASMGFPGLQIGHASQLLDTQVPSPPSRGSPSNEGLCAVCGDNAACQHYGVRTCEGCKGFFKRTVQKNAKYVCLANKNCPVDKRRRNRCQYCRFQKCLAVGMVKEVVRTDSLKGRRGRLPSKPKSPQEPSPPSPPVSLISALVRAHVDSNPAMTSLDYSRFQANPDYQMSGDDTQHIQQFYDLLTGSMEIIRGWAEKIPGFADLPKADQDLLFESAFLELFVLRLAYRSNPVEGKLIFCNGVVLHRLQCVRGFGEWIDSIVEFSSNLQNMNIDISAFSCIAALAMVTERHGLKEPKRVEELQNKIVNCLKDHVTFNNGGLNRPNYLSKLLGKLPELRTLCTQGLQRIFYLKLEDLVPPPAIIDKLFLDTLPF
# human Peroxisome Proliferator-activated Receptor alpha (PPARa), PPARA (gene 5465), sequence (Q07869 whole entry, looked up): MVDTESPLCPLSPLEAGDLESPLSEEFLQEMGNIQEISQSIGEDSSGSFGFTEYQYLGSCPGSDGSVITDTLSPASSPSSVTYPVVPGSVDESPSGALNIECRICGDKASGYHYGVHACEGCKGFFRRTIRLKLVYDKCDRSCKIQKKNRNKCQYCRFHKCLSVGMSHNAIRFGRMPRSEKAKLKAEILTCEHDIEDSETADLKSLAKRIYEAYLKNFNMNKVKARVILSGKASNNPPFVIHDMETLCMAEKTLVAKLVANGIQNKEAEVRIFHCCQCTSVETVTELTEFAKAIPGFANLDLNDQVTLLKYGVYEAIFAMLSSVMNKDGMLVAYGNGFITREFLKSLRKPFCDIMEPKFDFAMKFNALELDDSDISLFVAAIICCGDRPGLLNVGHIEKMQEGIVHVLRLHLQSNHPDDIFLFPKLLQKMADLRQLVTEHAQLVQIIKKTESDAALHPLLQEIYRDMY
# Transcriptional activator Myb (Homo sapiens), sequence (P10242 whole entry, looked up): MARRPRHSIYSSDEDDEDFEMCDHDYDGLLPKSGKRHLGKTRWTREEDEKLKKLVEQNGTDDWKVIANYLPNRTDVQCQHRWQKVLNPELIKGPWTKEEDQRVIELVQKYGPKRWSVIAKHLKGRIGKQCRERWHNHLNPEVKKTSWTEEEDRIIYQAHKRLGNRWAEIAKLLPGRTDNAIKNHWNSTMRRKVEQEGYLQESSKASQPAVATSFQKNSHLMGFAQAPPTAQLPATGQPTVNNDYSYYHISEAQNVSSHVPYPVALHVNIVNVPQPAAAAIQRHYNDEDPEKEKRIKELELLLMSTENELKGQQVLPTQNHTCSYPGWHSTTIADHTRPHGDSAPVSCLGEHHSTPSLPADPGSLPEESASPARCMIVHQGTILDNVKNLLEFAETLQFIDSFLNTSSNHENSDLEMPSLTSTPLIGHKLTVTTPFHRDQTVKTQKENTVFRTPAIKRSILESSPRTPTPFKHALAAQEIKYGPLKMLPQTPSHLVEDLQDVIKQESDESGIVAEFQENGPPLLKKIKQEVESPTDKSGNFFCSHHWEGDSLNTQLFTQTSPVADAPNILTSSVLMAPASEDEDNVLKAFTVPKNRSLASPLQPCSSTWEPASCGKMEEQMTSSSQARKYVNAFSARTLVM
# Nuclear respiratory factor 1 (Homo sapiens), sequence (Q16656 whole entry, looked up): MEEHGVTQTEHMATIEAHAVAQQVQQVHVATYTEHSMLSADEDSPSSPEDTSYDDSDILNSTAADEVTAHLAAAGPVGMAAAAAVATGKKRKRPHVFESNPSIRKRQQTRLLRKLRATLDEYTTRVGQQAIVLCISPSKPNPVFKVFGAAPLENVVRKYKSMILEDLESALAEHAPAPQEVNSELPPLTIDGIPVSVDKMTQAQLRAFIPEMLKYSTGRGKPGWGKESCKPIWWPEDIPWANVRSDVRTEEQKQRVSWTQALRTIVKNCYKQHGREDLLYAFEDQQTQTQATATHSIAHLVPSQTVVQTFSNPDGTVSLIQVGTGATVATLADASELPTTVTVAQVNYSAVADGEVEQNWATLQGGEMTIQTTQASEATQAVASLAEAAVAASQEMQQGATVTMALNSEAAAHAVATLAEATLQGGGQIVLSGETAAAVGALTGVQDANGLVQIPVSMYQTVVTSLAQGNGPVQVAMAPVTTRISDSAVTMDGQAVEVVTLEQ
# human Peroxisome Proliferator-activated Receptor delta (PPARd), PPARD (gene 5467), sequence (Q03181 whole entry, looked up, the tested form may be a part): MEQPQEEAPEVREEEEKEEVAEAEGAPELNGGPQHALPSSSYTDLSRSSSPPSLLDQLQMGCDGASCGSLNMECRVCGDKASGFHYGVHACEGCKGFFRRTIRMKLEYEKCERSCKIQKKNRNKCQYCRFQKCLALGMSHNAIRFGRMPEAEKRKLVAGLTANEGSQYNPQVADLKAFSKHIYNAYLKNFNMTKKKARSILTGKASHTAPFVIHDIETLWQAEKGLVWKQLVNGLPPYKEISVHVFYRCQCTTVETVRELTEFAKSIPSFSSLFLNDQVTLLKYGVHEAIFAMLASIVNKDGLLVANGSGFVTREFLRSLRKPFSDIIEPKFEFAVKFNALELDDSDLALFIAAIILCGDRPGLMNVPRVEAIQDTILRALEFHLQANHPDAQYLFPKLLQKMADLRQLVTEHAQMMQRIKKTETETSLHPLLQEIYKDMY
# human Retinoic Acid Receptor beta (RARb), RARB (gene 5915), sequence (P10826 whole entry, looked up, the tested form may be a part): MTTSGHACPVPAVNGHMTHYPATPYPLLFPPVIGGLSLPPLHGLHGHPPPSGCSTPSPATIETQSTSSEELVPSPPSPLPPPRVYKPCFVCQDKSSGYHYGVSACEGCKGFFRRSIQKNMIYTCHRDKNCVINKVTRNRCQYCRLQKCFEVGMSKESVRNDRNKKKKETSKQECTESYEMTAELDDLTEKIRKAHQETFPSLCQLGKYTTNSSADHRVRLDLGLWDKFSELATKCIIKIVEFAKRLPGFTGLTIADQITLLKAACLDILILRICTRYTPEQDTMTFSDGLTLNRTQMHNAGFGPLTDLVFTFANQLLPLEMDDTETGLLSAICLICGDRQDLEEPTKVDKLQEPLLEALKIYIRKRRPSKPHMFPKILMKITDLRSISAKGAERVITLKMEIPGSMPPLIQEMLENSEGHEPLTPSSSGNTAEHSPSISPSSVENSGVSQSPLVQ
smiles,measurement,setting,value
N#Cc1cccnc1,outcome,[1],inactive
same,outcome,[2],inactive
same,outcome,[3],inactive
same,outcome,[4],inactive
same,outcome,[5],inactive
same,outcome,[6],inactive
same,outcome,[7],inactive
same,outcome,[8],inactive
same,outcome,[9],inactive
same,outcome,[10],inactive
same,outcome,[11],inactive
same,outcome,[12],inactive
C[As+](C)(C)CC(=O)[O-],outcome,[2],inactive
same,outcome,[4],inactive
same,outcome,[5],inactive
same,outcome,[13],inactive
same,outcome,[14],inactive
same,outcome,[6],inactive
same,outcome,[15],inactive
CC(C)(C#N)N=NC(C)(C)C#N,outcome,[16],inactive
same,outcome,[1],inactive
same,outcome,[2],inactive
same,outcome,[3],inactive
same,outcome,[4],inactive
same,outcome,[14],inactive
same,outcome,[6],inactive
CCOP(=S)(OCC)SCSc1cc(Cl)ccc1Cl,outcome,[16],inactive
same,outcome,[1],inactive
same,outcome,[2],inactive
same,outcome,[3],inactive
same,outcome,[4],inactive
same,outcome,[5],inactive
same,outcome,[6],inactive
same,outcome,[15],inactive
same,outcome,[10],inactive
O=C(Cl)OCCOCCOC(=O)Cl,outcome,[16],inactive
same,outcome,[2],inactive
same,outcome,[4],inactive
same,outcome,[5],inactive
same,outcome,[14],inactive
same,outcome,[6],inactive
same,outcome,[10],inactive
OC(Cc1ccccc1Cl)(Cn1[nH]cnc1=S)C1(Cl)CC1 (stereo not drawn),outcome,[1],inactive
same,outcome,[2],inactive
same,outcome,[3],inactive
same,outcome,[4],inactive
same,outcome,[5],inactive
same,outcome,[13],inactive
same,outcome,[6],inactive
same,AC50,[15],75.7 µM (active)
same,outcome,[7],inactive
same,AC50,[8],20 µM (active)
same,outcome,[17],inactive
same,AC50,[9],20 µM (active)
same,outcome,[11],inactive
same,outcome,[12],inactive
O=C(O)c1cc(I)cc(I)c1I,outcome,[16],inactive
same,outcome,[2],inactive
same,outcome,[3],inactive
same,outcome,[4],inactive
same,outcome,[13],inactive
same,AC50,[14],100 µM (active)
same,outcome,[6],inactive
same,outcome,[15],inactive
same,AC50,[10],17.3 µM (active)
same,outcome,[11],inactive
CCCSP(=S)(OCC)Oc1ccc(SC)cc1 (stereo not drawn),outcome,[1],inactive
same,outcome,[2],inactive
same,outcome,[3],inactive
same,outcome,[4],inactive
same,outcome,[14],inactive
same,outcome,[6],inactive
same,outcome,[15],inactive
same,outcome,[10],inactive
COCC(=O)N(c1c(C)cccc1C)[C@H](C)C(=O)OC,outcome,[16],inactive
same,outcome,[1],inactive
same,outcome,[2],inactive
same,outcome,[3],inactive
same,outcome,[4],inactive
same,outcome,[5],inactive
same,outcome,[14],inactive
same,outcome,[6],inactive
same,outcome,[15],inactive
same,outcome,[7],inactive
same,outcome,[8],inactive
same,outcome,[17],inactive
same,outcome,[9],inactive
same,outcome,[10],inactive
same,outcome,[12],inactive
CNC(=O)O/N=C/C(C)(C)S(C)(=O)=O,outcome,[16],inactive
same,outcome,[1],inactive
same,outcome,[2],inactive
same,outcome,[3],inactive
same,outcome,[4],inactive
same,outcome,[13],inactive
same,outcome,[14],inactive
same,outcome,[6],inactive
same,outcome,[15],inactive
same,outcome,[10],inactive
Clc1cccc(Cl)c1,outcome,[2],inactive
same,outcome,[3],inactive
same,outcome,[4],inactive
same,outcome,[5],inactive
same,outcome,[13],inactive
same,outcome,[14],inactive
same,outcome,[6],inactive
same,outcome,[7],inactive
same,outcome,[8],inactive
same,outcome,[9],inactive
same,outcome,[11],inactive
same,outcome,[12],inactive
same,outcome,[18],inactive
Cc1cc(C(F)(C(F)(F)F)C(F)(F)F)ccc1NC(=O)c1cccc(I)c1C(=O)NC(C)(C)CS(C)(=O)=O,outcome,[2],inactive
same,outcome,[4],inactive
same,outcome,[14],inactive
same,outcome,[6],inactive
same,outcome,[15],inactive
same,outcome,[18],inactive
Nc1nc(=S)[nH][nH]1,outcome,[1],inactive
same,outcome,[2],inactive
same,outcome,[3],inactive
same,outcome,[4],inactive
same,outcome,[5],inactive
same,outcome,[13],inactive
same,outcome,[14],inactive
same,outcome,[6],inactive
same,outcome,[15],inactive
same,outcome,[10],inactive
CC(C)(C)c1ccccc1O,outcome,[16],inactive
same,AC50,[1],63.4 µM (active)
same,outcome,[2],inactive
same,AC50,[3],100 µM (active)
same,AC50,[4],100 µM (active)
same,outcome,[5],inactive
same,AC50,[13],164 µM (active)
same,outcome,[14],inactive
same,AC50,[6],138 µM (active)
same,outcome,[7],inactive
same,outcome,[8],inactive
same,outcome,[9],inactive
same,outcome,[10],inactive
same,outcome,[11],inactive
same,outcome,[12],inactive
CC(C)(C)c1ccc(CCOc2ncnc3ccccc23)cc1,outcome,[16],inactive
same,outcome,[2],inactive
same,outcome,[3],inactive
same,outcome,[4],inactive
same,outcome,[5],inactive
same,outcome,[14],inactive
same,outcome,[6],inactive
same,outcome,[10],inactive
CC(C)=CC1C(C(=O)OCc2cccc(Oc3ccccc3)c2)C1(C)C (stereo not drawn),outcome,[16],inactive
same,outcome,[2],inactive
same,outcome,[3],inactive
same,outcome,[4],inactive
same,outcome,[5],inactive
same,outcome,[6],inactive
same,outcome,[15],inactive
same,outcome,[7],inactive
same,outcome,[8],inactive
same,outcome,[9],inactive
same,outcome,[11],inactive
same,outcome,[12],inactive
